{
  "source": "PubChem BioAssay (NCI)",
  "note": "Where “and” joins values, the source holds several entries; their conditions need not be identical. Identical values can stand only once. About 83,000 compounds went through this panel and 20% of them were active in at least one assay; those are over-represented in the sample as a whole.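 Cells were grown in 96-well plates and exposed to the test compound at a single concentration for 48 hours; results are reported as percent growth, with values below 10 considered active.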 Calls of active or inactive are those of the source.",
  "data": [
    {"test_system": "TK-10 renal", "test": "NCI-60 one-dose screen, 48 h (100 = growth as untreated, 0 = no growth, -100 = all killed)", "conditions": "10 µM", "protocol": "(§1) Growth inhibition of the TK-10 human tumor cell line is measured as a screen for anti-cancer activity. Cells are grown in 96 well plates and exposed to the test compound for 48 hours. Compounds are tested at a single concentration, which is 10^-5 M for most compounds. The reported endpoint is percent growth (GI% or GIPRCNT), where numbers from 0 - 100% represent growth inhibition, and numbers from -100% - 0 represent cell death. For example, a value of 40 represents 60% growth inhibition. A value of 0 means no net growth occurred over the course of the experiment. A value of -40 indicates 40% of cells at the beginning of the experiment died by the end of the experiment. A value of -100 means all cells are dead at the end of the experiment.\n(§2) NCI-60 Human Tumor Cell Lines Screen was performed using the standard one-dose NCI protocol, which is described in more detail at https://dtp.cancer.gov/discovery_development/nci-60/default.htm.\n(§3) Compounds with GIPRCNT values below 10 were considered active. Activity score was based on GIPRCNT using the following formula: […]\n(§4) Score is 0 for GIPRCNT values of 100 or above, 50 for GIPRCNT values of 0, and 100 for GIPRCNT values of -100.", "values": [
      {"smiles": "N#CC(=S)Nc1ccc(Cl)c(Cl)c1", "growth": "17.5% (inactive)"},
      {"smiles": "Nc1nc(=S)c2[nH]cnc2[nH]1", "growth": "10.3% (inactive) and 31.3% (inactive)"}
    ]},
    {"test_system": "TK-10 renal", "test": "NCI-60 one-dose screen, 48 h (100 = growth as untreated, 0 = no growth, -100 = all killed)", "conditions": "10 µM unless noted", "protocol": "as §1, §2, §3, §4", "values": [
      {"smiles": "COc1cc2c(cc1O)C(=O)CCCC2", "growth": "110% (inactive)"},
      {"smiles": "Nc1ccccc1SC(CC(=O)c1ccccc1)c1cccc([N+](=O)[O-])c1", "note": "(stereo not given)", "growth": "131% (inactive) and 113% (inactive)"},
      {"smiles": "O=C(O)C1CSCN1", "note": "(stereo not given)", "growth": "103% (inactive) and 109% (inactive)"},
      {"smiles": "O=[N+]([O-])c1cccc(N=Cc2ccccc2)c1", "growth": "94.2% (inactive)"},
      {"smiles": "COc1ccc2oc3c(ccc[n+]3C)c(=O)c2c1", "growth": "97.6% (inactive)"},
      {"smiles": "OCCS", "growth": "84.7% (inactive)"},
      {"smiles": "Cc1c(Cl)c(C)c(Cc2c(C)c(Cl)c(C)c(Cl)c2O)c(O)c1Cl", "growth": "25.1% (inactive)"},
      {"smiles": "CCC(C)(O)CCC(C)(O)CC", "note": "(stereo not given)", "growth": "103% (inactive)"},
      {"smiles": "Cc1cccc(Cl)c1N", "growth": "111% (inactive)"},
      {"smiles": "COc1ccc(/C=N/NC(N)=S)cc1", "growth": "104% (inactive)"},
      {"smiles": "CC1(CO)CCCC1NCCNC1CCCC1(C)CO", "note": "(stereo not given)", "growth": "108% (inactive)"},
      {"smiles": "Nc1c(S(=O)(=O)O)cc(Br)c2c1C(=O)c1ccccc1C2=O", "growth": "102% (inactive) and 110% (inactive)"},
      {"smiles": "N#Cc1c[nH]n2ccnc12", "growth": "103% (inactive)"},
      {"smiles": "C(=N\\OCCc1ccccc1)/c1ccccn1", "growth": "93.3% (inactive) and 89.5% (inactive)"},
      {"smiles": "COc1ccc2nccc(Cl)c2c1", "growth": "103% (inactive)"},
      {"smiles": "COCCCNC1=C(C#N)C(=O)NC(c2cccs2)S1", "note": "(stereo not given)", "growth": "92.5% (inactive)"},
      {"smiles": "O=P(O)(O)OC1C(OP(=O)(O)O)C(OP(=O)(O)O)C(OP(=O)(O)O)C(OP(=O)(O)O)C1OP(=O)(O)O.[Cu+2]", "note": "(stereo not given)", "growth": "118% (inactive)"},
      {"smiles": "NCCSSC/C=C\\CSSCCN", "growth": "107% (inactive)"},
      {"smiles": "COc1ccc(/C=N/Nc2nc3ccccc3s2)cc1", "growth": "112% (inactive)"},
      {"smiles": "COc1ccc2oc3cc(NCCN(C)C)ccc3c(=O)c2c1", "growth": "106% (inactive) and 98.9% (inactive)"},
      {"smiles": "CN1C2C=CC(=O)C1C1C(=O)N(c3ccccc3)C(=O)C12", "note": "(stereo not given)", "growth": "78.9% (inactive)"},
      {"smiles": "CCCCCCCCCCCCCCCCC(=O)O", "growth": "86.6% (inactive)"},
      {"smiles": "CC(=O)Nc1ccc(OC(C)=O)cc1", "growth": "42% (inactive) and 99.1% (inactive)"},
      {"smiles": "CC(C)=NOC(C)C(=O)O", "note": "(stereo not given)", "growth": "104% (inactive)"},
      {"smiles": "CC(=O)c1cc2ccccc2o1", "growth": "93.6% (inactive)"},
      {"smiles": "O=c1[nH]c(=S)[nH]n1C(=S)n1[nH]c(=S)[nH]c1=O", "growth": "106% (inactive)"},
      {"smiles": "OCCCc1ccccc1", "growth": "108% (inactive)"},
      {"smiles": "CC(=O)/C(N=Nc1ccc(S(=O)(=O)c2ccc(N=N/C(C(C)=O)=C(/C)O)cc2)cc1)=C(\\C)O", "growth": "108% (inactive)"},
      {"smiles": "C(#CCN1CCOCC1)CCCN1CCOCC1", "growth": "109% (inactive) and 86.2% (inactive)"},
      {"smiles": "CCOC(=O)C(N)Cc1cc(I)c(O)c(I)c1", "note": "(stereo not given)", "growth": "120% (inactive) and 107% (inactive)"},
      {"smiles": "Cc1cc2nc3ccc(=[N+](C)C)cc-3sc2cc1N", "growth": "-12.3% (active) and 14.7% (inactive)"},
      {"smiles": "CNc1ccc(Cl)cc1S(=O)(=O)c1ccccc1[N+](=O)[O-]", "growth": "99.7% (inactive) and 95% (inactive)"},
      {"smiles": "Oc1ccc(O)c(-c2ccccc2)c1", "growth": "96.8% (inactive)"},
      {"smiles": "CCOC(=O)c1ccc(N2C(=O)C(Cl)(c3ccccc3)C2c2ccco2)cc1", "note": "(stereo not given)", "growth": "106% (inactive)"},
      {"smiles": "Nc1nc(N)c2cc(S(=O)(=O)c3ccccc3)ccc2n1", "growth": "59.6% (inactive) and 63.8% (inactive)"},
      {"smiles": "O=[N+]([O-])c1ccc(NC(c2ccccc2)c2ccc3cccnc3c2O)cc1", "note": "(stereo not given)", "growth": "42.7% (inactive)"}
    ]},
    {"test_system": "TK-10 renal", "test": "NCI-60 one-dose screen, 48 h (100 = growth as untreated, 0 = no growth, -100 = all killed)", "conditions": "100 µM", "protocol": "as §1, §2, §3, §4", "values": [
      {"smiles": "N#CC(=S)Nc1ccc(Cl)c(Cl)c1", "growth": "8.11% (active) and -69.1% (active)"}
    ]},
    {"test_system": "TK-10 renal", "test": "NCI-60 one-dose screen, 48 h (100 = growth as untreated, 0 = no growth, -100 = all killed)", "conditions": "250 µM", "protocol": "as §1, §2, §3, §4", "values": [
      {"smiles": "Nc1nc(=S)c2[nH]cnc2[nH]1", "growth": "-17% (active) and -85.4% (active)"}
    ]}
  ]
}
